# According to PubChem BioAssay AID493185 (National Center for Advancing Translational Sciences (NCATS), 2011):
# Unmarked numbers belong to inactive results. Calls of active or inactive are those of the source. Calls come from the whole dose curve; as a rule, active = well fitted activation curve with a large enough effect; inconclusive = small, poorly fitted or top-dose-only effect; inactive = no such curve, though single readings can be large or run the other way.
# Assay: Counterscreen for Identifying a Potential Treatment of Ataxia-Telangiectasia: Hit Validation; for activation: 0% is about no effect
# Conditions: cell-free AlphaLISA/AlphaScreen artifact counterscreen, PBS only, no cells; series mostly up to 76.9 µM; activation: at the top concentration
# How it was run: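 Without cells, compounds at up to 76.7 uM final were combined with premixed anti-pKAP1/anti-KAP1 AlphaLISA bead reagents, protease inhibitors and lysis buffer; signal read after 6 hr at 25C to flag assay-platform artifacts.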
# Potency is the fitted concentration of half-maximal effect.
SMILES,activation [%],Potency
CC(C)(CN1CCN(c2ccccc2)CC1)NS(=O)(=O)c1ccccc1,-7.38,–
O=C(NCc1ccccc1)c1cccnc1Sc1ccccc1,3.76,–
O=C(C[n+]1cccc2ccccc21)c1ccc(NC(=O)c2ccccc2)cc1,-3.85,–
O=C(c1nn2c(C(F)(F)F)cc(-c3ccc(F)cc3)nc2c1Cl)N1CCOCC1,2.26,–
COc1cccc(/C=N/NC(=O)c2cc3cc([N+](=O)[O-])ccc3s2)c1O,-1.5,–
COC(=O)Cn1ccc2cc(S(=O)(=O)N3CCCCC3)ccc21,-16.9,–
Cc1nn(-c2ccccc2)c2nc(C(Cl)(Cl)Cl)[nH]c(=O)c12,6.56,–
CNC(=O)c1ccc(-c2sc3nc(N4CCOCC4)c4c(c3c2N)CC(C)(C)OC4)o1,–,46.3 µM (active)
COc1cccc(C(=O)NOCc2ccc(C)cc2)c1OC,8.46,–
c1ccc(CSc2nnc(-c3ccco3)n2Cc2ccco2)cc1,-13.9,–
Cc1ccc(NC(=O)Nc2cccnc2)cc1NC(=O)Nc1cccnc1,-10.5,–
C=CCC(CC)C(=O)NC(=O)N1CCCc2ccccc21 (stereo not given),-6.15,–
COc1ccc(C2c3ccc(O)cc3Oc3ncn(CC(C)C)c(=N)c32)cc1 (stereo not given),-3.76,–
COc1ccc(C(=O)/C=C/C(=O)N(CC(=O)NC2CCCCC2)Cc2ccccc2)c(O)c1,3.76,–
COc1ccccc1N1CN(CCc2ccccc2)CNC1=S,-36.2,–
COC(=O)c1cccc2c1-c1ccccc1/C2=N\NC(N)=O,-15.6,–
Fc1ccc(C2N(c3ccccc3)C(=S)N3CCCN23)cc1 (stereo not given),-1.54,–
O=S(=O)(C/C(=C/CO)S(=O)(=O)c1ccccc1)c1ccccc1,-12.8,–
CCc1ccc(C2c3[nH]c4ccccc4c3CCN2C(=O)c2cc[n+]([O-])cc2)cc1 (stereo not given),22.6,–
CCOc1cccc(-c2nnc(SCC(=O)Nc3cc(C)ccc3OC)n2N)c1,-1.64,–

SMILES,activation [%],Potency
CN1C[C@@H]2C(c3ccccc3)C3(c4ccccc4)CC2(C3)[C@H]1c1ccccc1 (stereo not given in full),-6.92,–
Cc1nnc(SCC(=O)NC(=O)Nc2ccc3c(c2)OCCO3)n1N,-28.5,–
COc1ccc2nc(NCCCNC(=O)c3cc(OC)c(OC)c(OC)c3)c(C#N)cc2c1,–,29.2 µM (active)
COc1ccc(C(CNC(=O)C(Cc2ccccc2)NC(N)=O)N(C)C)cc1 (stereo not given),7.52,–
COc1cccc(CNCc2ccc(OC)c3ccccc23)c1OC,0.752,–
COc1ccc(-c2nn(-c3ccccc3)cc2/C=C/C(=O)O)cc1[N+](=O)[O-],-4.92,–
N#CCN1C(=O)C(=O)N(Cc2cccc(Cl)c2)C1=O,-0.769,–
CCC(=O)Nc1ccc(S(=O)(=O)c2ccc(NC(=O)CC)cc2)cc1,7.69,–
CC(=O)/C(N=Nc1nc2c([nH]1)c(=O)n(C)c(=O)n2C)=C(\C)O,-10,–
CC(C)(C=O)C1=CC(=O)c2ccccc2C1=O,0.752,–
Cc1ccc(C(=O)c2c(C)oc3c2C(=O)C(=O)c2ccccc2-3)cc1,-38.3,–
Cc1[nH]c2c(C)cccc2c1CN1CCC(CO)(Cc2ccccc2)CC1,-9.23,–
COc1ccc(C2NC(=S)NC3=C2N2CCC3CC2)cc1 (stereo not given),-22.3,–
CC(C)(C)n1nc2c(c1NC(=O)C1CC(=O)N(c3ccc(Cl)cc3)C1)CS(=O)(=O)C2 (stereo not given),-0.82,–
Cc1ccc(C(C)C)c(OCCN2CCc3ccccc3C2)c1,39.2,–
O=C(O)CCCN1C(=O)/C(=C/C=C/c2ccco2)SC1=S,-43.4,–
CC(=O)Nc1ccc(S(=O)(=O)NCC2(N3CCOCC3)CCCCC2)cc1,-7.69,–
Clc1cccc(Cl)c1CSc1nnc(-c2ccncc2)s1,-5.74,–
N#C/C(=C/c1ccc(F)cc1)C(N)=S,3.28,–
COc1ccc(CNC(=O)CN2C(=O)CSc3ccc(S(=O)(=O)N4CCOCC4)cc32)c(OC)c1,-11.3,–
